Data: paper PMC5540273 (PLoS ONE, 2017)

Assays:
Details in all cases: concentration: 1 μM, replicates: in singlicate; n = 1
[1] = system: TYK2(JH2domain-pseudokinase)
[2] = system: TYRO3
[3] = system: ULK1
[4] = system: ULK2
[5] = system: ULK3
[6] = system: T1, VEGFR2
T1 construct: gene KDR

[7] = system: T2, VPS34
T2 construct: gene PIK3C3

[8] = system: VRK2
[9] = system: WEE1
[10] = system: WEE2
[11] = system: WNK1
[12] = system: WNK2
[13] = system: WNK3
[14] = system: WNK4
[15] = system: T3, YANK1
T3 construct: gene STK32A

[16] = system: T4, YANK2
T4 construct: gene STK32B

[17] = system: T5, YANK3
T5 construct: gene STK32C

[18] = system: T6, YES
T6 construct: gene YES1

[19] = system: T7, YSK1
T7 construct: gene STK25

[20] = system: T8, YSK4
T8 construct: gene MAP3K19
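Note: KINOMEscan kinase panel screen.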

SMILES	%Inh [1] [%]	%Inh [2] [%]	%Inh [3] [%]	%Inh [4] [%]	%Inh [5] [%]	%Inh [6] [%]	%Inh [7] [%]	%Inh [8] [%]	%Inh [9] [%]	%Inh [10] [%]	%Inh [11] [%]	%Inh [12] [%]	%Inh [13] [%]	%Inh [14] [%]	%Inh [15] [%]	%Inh [16] [%]	%Inh [17] [%]	%Inh [18] [%]	%Inh [19] [%]	%Inh [20] [%]
FC(F)(F)c1ccc(/C=C/c2cncnc2Nc2ccc3[nH]c(Cc4ccccc4)nc3c2)cc1 [GW709199]	34	0	0	0	10	0	39	3	23	35	0	0	0	0	0	0	0	0	0	73
COc1cccc(NC(=O)NC2CCN(c3ccnc(Nc4cc(OC)c(OC)c(OC)c4)n3)C2)c1 (stereo not shown) [GSK1379763]	38	0	3	0	88	43	20	0	20	0	8	11	26	11	1	0	4	1	6	31
O=C(NC1CCN(c2ccnc(Nc3ccc(F)cc3)n2)C1)c1cc2ccccc2s1 (stereo not shown) [GSK1379716]	31	0	0	1	32	0	38	0	50	0	20	22	33	46	0	20	29	20	19	14
Cl.c1ccc(-c2ccc3c(Nc4ccc5[nH]ccc5c4)ccnc3c2)nc1 [GW440138]	27	0	0	0	6	98.3	0	40	8	6	0	13	35	55	0	0	0	40	0	51
COc1cc(Nc2nccc(-c3c(-c4cccc(NC(=O)c5c(F)cccc5F)c4)nn4ncccc34)n2)cc(OC)c1OC [GSK327238]	0	100	14	0	30	96.1	11	11	10	5	1	0	0	0	50	89	56	100	56	7
Nc1ncc(-c2cccnc2)c2scc(-c3ccc4c(c3)CCN4C(=O)Cc3ccccc3)c12 [GSK683281]	0	15	7	0	10	30	29	0	22	17	17	28	12	0	21	10	29	28	27	46
Cn1cc(-c2ccc3c(c2)CCN3C(=O)Cc2cccc(Cl)c2)c2c(N)ncnc21 [GSK2606590]	13	0	11	0	18	49	1	0	0	0	13	18	25	5	10	0	21	21	18	98.2
COc1ccc(CNC(=O)NC2CCN(c3ccnc(Nc4ccc(F)cc4)n3)CC2)cc1 [GSK1379788]	35	0	0	0	0	0	17	14	39	0	0	7	23	27	7	0	0	0	0	14
c1ccc(-c2cnc3nccnn23)cc1 [AH20685]	3	0	5	0	0	0	0	0	33	0	0	2	1	0	6	0	0	0	0	0
CC(=O)Nc1nc2cnc(Nc3cc(NC(=O)c4cccc(C5(C#N)CC5)c4Cl)ccc3C)nc2s1	0	15	0	6	0	40	22	0	0	32	0	0	0	0	0	12	25	82	0	0
c1ccc(-c2n[nH]cc2Nc2ccnc3ccccc23)nc1 [GW694077]	96.6	0	17	12	8	23	39	50	0	0	0	0	15	4	0	0	0	0	12	99.1
Cc1ccc(F)c(C(=O)Nc2cccc(-c3nn4ccccc4c3-c3ccnc(Nc4cccc(F)c4)n3)c2)c1F [GSK361061]	0	86	100	0	11	42	7	0	22	11	0	6	3	0	6	47	6	95.3	0	0
O=C(Nc1cccc(-c2nn3ccccc3c2-c2ccnc(Nc3cccc(C(F)(F)F)c3)n2)c1)c1c(F)cccc1F [GSK292658]	0	67	31	9	5	8	0	0	0	0	5	15	0	27	12	7	23	95.2	0	0
COc1ccc(Nc2nccc(N3CCC(NC(=O)Nc4cccc(OC)c4)C3)n2)cc1 (stereo not shown) [GSK1379742]	5	0	0	0	17	17	16	0	52	13	0	18	19	0	10	0	0	0	0	23
COc1cc(Nc2nccc(N3CCC(NC(=O)c4cc5ccccc5s4)C3)n2)cc(OC)c1OC (stereo not shown) [GSK1379760]	6	0	1	0	64	0	33	20	8	0	0	0	30	11	13	11	0	8	17	0
CC(C)(C)c1ccc2nccc(Nc3cccc(O)c3)c2c1 [GW856795]	32	0	0	19	0	50	52	100	0	13	0	0	40	0	0	0	0	5	0	0
COc1cc2c(cc1OCCN1CCNCC1)ncc1c3ccc(C#N)cc3[nH]c21	15	0	91.9	99.8	47	49	0	15	0	0	12	41	7	9	5	0	0	0	1	87
